Screens (PubChem)
The list is not random: actives were taken first. Their share in the collection is about 7.2%.
VLA-4 inh = inhibition in human VLA-4 binding assay, primary screen, VLA-4 allosteric modulator project, MLPCN library, flow cytometry, VLA-4 expressing cells. Integrin alpha-4 (Homo sapiens), P13612. ligand binding flow cytometry. inhibition, % (about 7 µM as worked out from the volumes in the protocol). hit rate 0.2% among 330,000; in the data active = inhibition above about 50%
ALR H2O2 inh = inhibitors of human ALR sulfhydryl oxidase, primary screen, biochemical, H2O2 detection, HRP-luminol luminescence, single point; FAD-linked sulfhydryl oxidase ALR (Homo sapiens), P55789; purified ALR, DTT oxidation; inhibition, % (test concentration not listed); hit rate 3.8% among 290,000;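 active = mean replicate inhibition above about 79%, with every replicate also reaching it, limit read from the data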
Mot1-301 SUMO = yeast Mot1-301 growth rescue at high temperature, primary screen, SUMOylation pathway inhibitor project, S. cerevisiae, ATP luminescence, 38.5C; S. cerevisiae Mot1-301 growth rescue; percent above DMSO median, 100 means doubled; growth rescue, % at 18.8 µM; hit rate 1% among 320,000; AID 2716, 2010;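 active = every valid replicate shows activation above 250% relative to neutral control wells; inactive = the rest, any valid replicate at or below 250%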
AHR act = AHR activators, primary screen, cell-based, luminescence, luciferase reporter, human; Aryl hydrocarbon receptor (Homo sapiens), P35869; AHR-responsive luciferase reporter cells; activation, % at 5 µM; hit rate 2.5% among 320,000; AID 2796, 2010; in the data active = activation above about 47%
A1 inh = caspase 3/7 activation in MEF A1-2A-BIM cells, primary screen, A1 inhibitor project, cell-based, luminescence, HTS; Caspase-Glo 3/7 luminescence, 3 h; percent of clofoctol response, vehicle zero; caspase activation, % (test concentration not listed); hit rate 0.066% among 330,000;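 active = over half of replicate activation scores above 10%, or exactly half above 10 with the replicate mean above 10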
Efflux pump inh = inhibitors of Candida efflux pumps in yeast, primary screen, S. cerevisiae, Nile Red, multiplex; AID 485275, 2010; S. cerevisiae Candida pump triplex; inhibition, % at 10 µM; hit rate 0.44% among 330,000;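 active = plate passing quality check with inhibition over a set limit, or well fluorescence over plate mean plus 4 SD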;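 note: Nile Red retained in pooled yeast measured as flow cytometry median fluorescence; higher means more Nile Red kept so more efflux inhibition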
Of the large screens only hits and unclear results are named; the others gave an inactive call.

CC(=O)NS(=O)(=O)c1ccc(NS(=O)(=O)c2ccccc2[N+](=O)[O-])cc1	none
CC(=O)Nc1ccc(C(=O)NNC(=O)C2C3CCCCC32)cc1 (centres undefined)	none
Cc1ccc(-c2cc(C(=O)O)c3ccccc3n2)c(C)c1	none
Cc1ccc(N2C(=O)NC(NS(=O)(=O)c3ccccc3)(C(F)(F)F)C2=O)cc1C (centres undefined)	none
Cc1cc(C)c2c(=O)n(CC(=O)NCCCN3CCN(c4ccccc4F)CC3)sc2n1	none (no result: ALR H2O2 inh)
COc1ccccc1NC(=O)C1Cc2ccccc2CN1C(=O)c1ccco1 (centres undefined)	none (no result: ALR H2O2 inh)
CCCCCCn1c(N2CCCC2)nc2c1c(=O)n(C)c(=O)n2C	ALR H2O2 inh 97.3
COc1cccc(N2CCN(C(=O)c3cc(C)oc3C)CC2)c1	ALR H2O2 inh 90
CC(=O)Nc1cc(-c2ccccc2)ccc1O	ALR H2O2 inh 99.5
CCc1nnc(NC(=O)CSc2nnc(Cc3cc(=O)[nH]c(=O)[nH]3)n2-c2cccc(OC)c2)s1	ALR H2O2 inh 95.7
Cc1nnc(SCC(=O)Nc2ccc(S(N)(=O)=O)cc2)n(N)c1=O	ALR H2O2 inh 99
CC(=O)Nc1ccc(SCC(=O)NCC2(N3CCCCC3)CCCCC2)cc1	ALR H2O2 inh 98.9
CCOc1cc(/C=N/NC(=O)c2cccnc2)ccc1O	none (no result: ALR H2O2 inh)
Cc1c(C(=O)O)cccc1-c1ccc(/C=N/Nc2ccc(Br)cc2)o1	ALR H2O2 inh 99.6, AHR act 134.2
C/C(=N\NC(=O)c1ccc(F)cc1)c1ccccn1	none
COc1ccccc1-n1cnc2cc(NCc3ccccc3O)ccc21	ALR H2O2 inh 98
CCc1nnc(NC(=O)CSc2nnc(C)c(=O)n2N)s1	ALR H2O2 inh 95
C=CCNC(=O)c1ccccc1NC(=O)c1ccccc1SC	AHR act 77
O=C(CN(C(=O)Cn1nnc(-c2ccc(F)cc2)n1)c1cccc(F)c1)NC1CCCC1	none
CC(=O)Nc1cccc(NC(=O)CSc2nn3c(=O)c(C)nnc3s2)c1	ALR H2O2 inh 98.2
Cc1ccccc1-c1nc(CS(=O)CC(=O)NC(C)CCc2ccccc2)c(C)o1 (centres undefined)	none
CCC(=O)c1ccc(OCC(=O)NCCC2=CCCCC2)c(OC)c1	none
O=C(Cn1cc([N+](=O)[O-])cn1)N1CCN(Cc2ccc3c(c2)OCO3)CC1	none
CCN(CC(=O)Nc1ccc(Cl)c(C(F)(F)F)c1)CC(=O)NC1CCS(=O)(=O)C1 (centres undefined)	none
COCCn1nnnc1C(c1cc2cc(C)ccc2[nH]c1=O)N1CCCCCC1 (centres undefined)	none
Cc1cccc(N/C(N)=N/c2nc(C(F)(F)F)cc(C(F)(F)F)n2)c1	AHR act 68.5
CCOC(=O)N1CCC2(CC1)C(C(=O)C13CC4CC(CC(C4)C1)C3)C2(C#N)C#N (centres undefined)	none
NC1=NC(=O)/C(=C\c2ccco2)S1	none (no result: ALR H2O2 inh)
Cc1ccc(/C=N/N2CCN(Cc3cccc4ccccc34)CC2)s1	none
CCn1c(C)nc2cc(C(=O)NNS(=O)(=O)c3ccc(C)c(C)c3)ccc21	ALR H2O2 inh 81
COc1cc2c(cc1OC)C(c1ccc(-c3ccc(Cl)c(Cl)c3)o1)=NCC2	AHR act 63
CCN(CC)c1ccc(NC(=O)COC(=O)c2cccs2)cc1	ALR H2O2 inh 97.9
CC(C)c1ccc(NC(=O)CSc2nnc(CN3CCOCC3)n2C)cc1	ALR H2O2 inh 98.3
COC1Cc2ccccc2N(C(N)=O)c2ccccc21 (centres undefined)	AHR act 48
O=C(CSC(=S)N1CCCCC1)Nc1ncc2c(n1)CCCC2=O	none
COc1cc(CCCN2C(=O)C(=O)NC[C@H]2Cc2cccc3ccccc23)cc(OC)c1OC	none (no result: ALR H2O2 inh)
CO/N=C/NC(=O)c1ccc([N+](=O)[O-])c(CS(=O)(=O)c2ccc(Cl)cc2)c1	ALR H2O2 inh 100
CCc1c(C(=O)Nc2nnc(C3CC3)s2)csc1C	AHR act 67.3
COCCNC(=O)CSc1ccccc1C(=O)NCC1CCCCC1	Mot1-301 SUMO active
C=CCN1C=CC(=CC=C(C#N)C#N)C=C1	ALR H2O2 inh 99
CCOc1cc(N2CCOCC2)c(OCC)cc1NC(=O)Cn1[nH]c(=O)c2ccccc2c1=O	none
O=C(NCC(c1ccco1)N1CCOCC1)C1CCCCC1 (centres undefined)	none
Cc1cccc(NC(=S)NC(C)C(c2ccccc2)N2CCN(C)CC2)c1C (centres undefined)	none
S=c1[nH]nc(-c2ccccn2)n1/N=C/c1cccc2ccccc12	ALR H2O2 inh 95.9
CCCCN1C(=O)/C(=c2\sc3nc(=O)c(-c4ccccc4)nn3c2=O)c2ccccc21	ALR H2O2 inh 96.8
Cc1cc(C)cc(N(CC(=O)NCc2ccco2)S(=O)(=O)c2c(C)noc2C)c1	ALR H2O2 inh 86
CC1(C)CC[C@]2(C(=O)O)CC[C@]3(CO)C(=CCC4[C@@]5(C)C[C@H](O)[C@H](O)[C@@](C)(C(=O)O)C5CC[C@]43C)[C@@H]2C1 (some centres undefined)	none
COc1ccc([N+](=O)[O-])cc1NC(=O)C(C)NNC(=O)c1cccc([N+](=O)[O-])c1 (centres undefined)	none
CC(=O)c1ccc(S(=O)(=O)NCCC(=O)OCC(=O)N2CCCC2=O)cc1	none
COC(=O)c1[nH]c2cccc(OC)c2c1NC(=O)C(C)N1CCC(C)CC1 (centres undefined)	none
CCn1c2ccccc2c2cc(NC(=O)c3ccc(Br)o3)ccc21	AHR act 63
Cc1nc2c(C(=O)N3CCOCC3)cnn2c(C)c1Cc1ccc(Cl)cc1	ALR H2O2 inh 98.5
CCOC(=O)N1CCN(CC(=O)Nc2c(C(=O)OC)[nH]c3cc(C)ccc23)CC1	AHR act 64
O=C(O)c1cc(NCc2ccc(F)cc2)ccc1N1CCOCC1	ALR H2O2 inh 97 (no result: Mot1-301 SUMO)
CN(CC(=O)Nc1ccc(Cl)cc1)C(=O)Cn1[nH]c(=O)c2ccccc2c1=O	none
COc1cc2c(cc1NC(=O)CSc1cccc[n+]1[O-])oc1ccccc12	ALR H2O2 inh 96, AHR act 80
Cc1ccc(NCC(=O)N/N=C/c2ccncc2)cc1	AHR act 64.2 (no result: ALR H2O2 inh)
CC(=O)Nc1ccc(S(=O)(=O)Nc2nc3ccccc3nc2Nc2ccc3ccccc3c2)cc1	ALR H2O2 inh inconclusive
Cc1cc(C)n2nc(C(=O)N3CCN(c4ccc([N+](=O)[O-])cc4)CC3)nc2n1	ALR H2O2 inh 97
COc1cc2c(cc1NC(=O)CSc1nc3ccc(C)cc3[nH]1)oc1ccccc12	AHR act 57
S=c1[nH]c(-c2ccccc2)cn1/N=C/c1ccccc1Br	AHR act 62
FC(F)C(F)(F)C1=CC(c2ccccc2)=NCCN1	none
Cc1cccc(NC(=O)C(C)SCc2nc3sc4c(c3c(=O)[nH]2)CCCC4)n1 (centres undefined)	none
